Test results as given in PubChem BioAssay (NCI).
About 83,000 compounds went through this panel and 20% of them were active in at least one assay; those are over-represented in the sample as a whole.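 Treatment: one concentration, 48 hours, 96-well format. Scoring: percent growth, with anything below 10 considered active.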 The source made the active and inactive calls.

Tests used:
Experiment in all cases: NCI-60 one-dose screen, 48 h (100 = growth as untreated, 0 = no growth, -100 = all killed)
Details in all cases: 10 µM
786-0 renal = test system: 786-0 renal
MALME-3M melanoma = test system: MALME-3M melanoma
SF-268 CNS = test system: SF-268 CNS
SF-295 CNS = test system: SF-295 CNS
UACC-257 melanoma = test system: UACC-257 melanoma
UACC-62 melanoma = test system: UACC-62 melanoma
SK-MEL-28 melanoma = test system: SK-MEL-28 melanoma
SK-MEL-2 melanoma = test system: SK-MEL-2 melanoma
EKVX NSCLC = test system: EKVX NSCLC
SN12C renal = test system: SN12C renal
UO-31 renal = test system: UO-31 renal
TK-10 renal = test system: TK-10 renal
ACHN renal = test system: ACHN renal
CAKI-1 renal = test system: CAKI-1 renal
A498 renal = test system: A498 renal
OVCAR-8 ovarian = test system: OVCAR-8 ovarian
OVCAR-5 ovarian = test system: OVCAR-5 ovarian
IGROV1 ovarian = test system: IGROV1 ovarian
OVCAR-3 ovarian = test system: OVCAR-3 ovarian
HS 578T breast = test system: HS 578T breast

Measured: growth

C#CCOc1cc(N(CC)CC)ccc1C(C(=O)NC(C)(C)C)N(C(=O)C1CCc2cc(F)ccc2O1)c1ccc(F)cc1F (stereo not given)
active: SK-MEL-2 melanoma -30.4%
inactive: 786-0 renal 53.9% | MALME-3M melanoma 62.1% | SF-268 CNS 50.6% | SF-295 CNS 33.2% | UACC-257 melanoma 29.6% | UACC-62 melanoma 29.1% | SK-MEL-28 melanoma 62.8% | EKVX NSCLC 47.6% | SN12C renal 47.1% | UO-31 renal 27.7% | TK-10 renal 61.3% | ACHN renal 24.7% | CAKI-1 renal 29.8% | A498 renal 68.9% | OVCAR-8 ovarian 43.9% | OVCAR-5 ovarian 64% | IGROV1 ovarian 60.3% | OVCAR-3 ovarian 33.4% | HS 578T breast 70.6%

Cc1ccc(S(=O)(=O)N2CCN(S(=O)(=O)c3oc(-c4ccccc4)nc3C#N)CC2)cc1
inactive: 786-0 renal 86.6% | MALME-3M melanoma 92.7% | SF-268 CNS 79.1% | SF-295 CNS 132% | UACC-257 melanoma 73.3% | UACC-62 melanoma 45.3% | SK-MEL-28 melanoma 78.2% | SK-MEL-2 melanoma 75% | EKVX NSCLC 81.7% | SN12C renal 76.8% | UO-31 renal 61.7% | TK-10 renal 77% | ACHN renal 69.4% | CAKI-1 renal 69.8% | A498 renal 88.4% | OVCAR-8 ovarian 84.7% | OVCAR-5 ovarian 91.1% | IGROV1 ovarian 80.5% | OVCAR-3 ovarian 92.5% | HS 578T breast 95.2%

COc1ccc(NCc2cn(-c3ccc(C(=O)O)cc3)nc2-c2ccc(F)cc2)cc1C(F)(F)F
inactive: 786-0 renal 78.2% | MALME-3M melanoma 27.3% | SF-268 CNS 53.8% | SF-295 CNS 29.6% | UACC-257 melanoma 64.9% | UACC-62 melanoma 13.4% | SK-MEL-28 melanoma 33.3% | EKVX NSCLC 45.5% | SN12C renal 32.2% | UO-31 renal 35.9% | TK-10 renal 95.7% | ACHN renal 43.1% | CAKI-1 renal 65.2% | A498 renal 112% | OVCAR-8 ovarian 37.5% | OVCAR-5 ovarian 72.4% | IGROV1 ovarian 49.9% | OVCAR-3 ovarian 53.4% | HS 578T breast 48.7%
active: SK-MEL-2 melanoma -30.9%

COc1ccc(OC)c(-n2cc(C#N)c(N)c2C(=O)c2ccc(Cl)cc2Cl)c1
active: SK-MEL-2 melanoma -27.5%
inactive: 786-0 renal 63.4% | MALME-3M melanoma 50.3% | SF-268 CNS 56.2% | SF-295 CNS 28.4% | UACC-257 melanoma 63.6% | UACC-62 melanoma 30.5% | SK-MEL-28 melanoma 59% | EKVX NSCLC 42.7% | SN12C renal 48.9% | UO-31 renal 56.7% | TK-10 renal 78.8% | ACHN renal 53.3% | CAKI-1 renal 36.9% | A498 renal 28.3% | OVCAR-8 ovarian 68.8% | OVCAR-5 ovarian 74.4% | IGROV1 ovarian 53.3% | OVCAR-3 ovarian 23.5% | HS 578T breast 38.6%

C#C[C@]1(O)CC[C@H]2[C@@H]3CC=C4c5sc(Nc6ccc(N(C)C)cc6)nc5CC[C@]4(C)[C@H]3CC[C@@]21C
active: 786-0 renal -54.6% | MALME-3M melanoma -44.7% | SF-295 CNS -58.7% | UACC-62 melanoma -2.23% | SK-MEL-28 melanoma -21.6% | SK-MEL-2 melanoma -33.1% | UO-31 renal -45% | ACHN renal -4.47% | CAKI-1 renal 2.6% | A498 renal -42.4% | OVCAR-8 ovarian 0.0481% | IGROV1 ovarian 9.97% | OVCAR-3 ovarian 2.6% | HS 578T breast -7.74%
inactive: SF-268 CNS 11.7% | UACC-257 melanoma 45.9% | EKVX NSCLC 24.7% | SN12C renal 12.1% | TK-10 renal 42.3% | OVCAR-5 ovarian 21.7%

COc1ccc(-n2c(SCC(=O)NNS(=O)(=O)c3ccccc3)nc3ccc(Cl)cc3c2=O)cc1
inactive: 786-0 renal 101% | MALME-3M melanoma 117% | SF-268 CNS 102% | SF-295 CNS 102% | UACC-257 melanoma 117% | UACC-62 melanoma 77% | SK-MEL-28 melanoma 98.3% | SK-MEL-2 melanoma 100% | EKVX NSCLC 95.6% | SN12C renal 94.1% | UO-31 renal 63.5% | TK-10 renal 109% | CAKI-1 renal 80.4% | A498 renal 90% | OVCAR-8 ovarian 101% | OVCAR-5 ovarian 102% | IGROV1 ovarian 103% | OVCAR-3 ovarian 105% | HS 578T breast 99.7%
active: ACHN renal -8.76%

Cc1ccc(-c2nc(C#N)c(S(=O)(=O)N3CCN(S(C)(=O)=O)CC3)o2)cc1
inactive: SF-268 CNS 88.5% | SF-295 CNS 155% | UACC-257 melanoma 57.7% | UACC-62 melanoma 53.4% | SK-MEL-28 melanoma 34.3% | SK-MEL-2 melanoma 75.5% | EKVX NSCLC 101% | SN12C renal 78.1% | UO-31 renal 26.7% | TK-10 renal 97% | CAKI-1 renal 72% | A498 renal 132% | OVCAR-8 ovarian 25.5% | OVCAR-5 ovarian 76.9% | IGROV1 ovarian 54.9% | HS 578T breast 100%
active: 786-0 renal -76.2% | MALME-3M melanoma -76.8% | ACHN renal -97.9% | OVCAR-3 ovarian -22%
